From PubChem BioAssay AID1347416 (National Center for Advancing Translational Sciences (NCATS), 2020)
Screen size: about 4,100 compounds; about 1,600 (39%) were called active. Roughly 25% stayed inconclusive and do not appear here. Calls follow the shape of the dose curve; as a rule, active = well fitted inhibition curve with a large enough effect; inconclusive = small, poorly fitted or top-dose-only effect; inactive = no such curve, though single readings can be large or run the other way. The list shows a part of the results.

Assay: qHTS Validation assay for Inhibitors of Plasmodium falciparum Dd2 growth in vitro; also: nearly all actives have a fitted effect of over 70% in size
Conditions: P. falciparum Dd2 in RBCs, SYBR Green growth, 72 h; series mostly up to 28.7 µM
Text: Malaria, a parasitic disease spread to humans through the bite of a Plasmodium infected Anopheles mosquito, continues to be a global health burden affecting millions of people, with an estimated 228 million cases and 405,000 deaths in 2018. Concerns about safety and limitations of current antimalarial treatments strongly emphasize the need to develop new therapeutic options. The scarce number of chemotypes and validated drug targets with efficacy against the liver stage, have hindered development of new antimalarials. To address this, a chemoprophylactic drug discovery effort was conducted through a combined phenotypic high-throughput asexual blood stage and liver stage screen, providing a robust foundation to identify liver-stage active lead chemotypes. Compounds were initially screened against Plasmodium falciparum Dd2 strain parasites using a in vitro SYBRGreen-1 based 72 hr proliferation assay to identify novel chemotypes to advance to liver stage assays. NIH/NCATS Early Translation Branch Assay Submitter (PI): Anton Simeonov Ph.D.
[…] Assay Protocol: PROTOCOL TABLE (as described by Inglese et al., 2007) SEQUENCE No. (e.g., 1, 2, 3, etc.); PARAMETER (e.g., Cells, Incubation, Reagent, etc.); VALUE; DESCRIPTION SEQUENCE, Parameter, Description 1; Reagent; 3 uL complete malaria growth medium, 1536 TC treated Black clear bottom plate 2; Controls; 23 nL positive control artesunate (300 nM final) to column 1; Neutral control DMSO to columns 2-4 3; Compound; 23 nL of compounds in dose response concentration (29 uM to 0.5 nM final) 4; Reagent; 5 uL malaria infected red blood cells (2.5% hematocrit final, 0.3% parasitemia 5; Time; 72 hours at 37C (5% O2, 5% CO2, 90% N2; 95% Rh) 6; Reagent; 2 uL lysis buffer/SYBRGreen-1, 25 sec shake immediately following dispense 7; Time; ~16 hours at 37C (5% O2, 5% CO2, 90% N2; 95% Rh) 8; Detector; EnVision (PerkinElmer) bottom read at 485/14nm excitation and 535/25 nm emission NOTES (numbers refer to sequence above): 1; Complete Malaria Growth Media: 1X RPMI-1640 w/L-glutamine, 5.5g/L Albumax II, 367 uM Hypoxanthine, 25 mM HEPES, 0.25% Sodium Bicarbonate, 35 uM Gentamicin sulfate 2; Controls were added using the Kalypsis Pintool (Wako USA) equipped with 1536 pinhead 3; Compounds were added in a 7-point, titration with a high final concentration of 29 uM by Pintool from seven inter-plate titrations of library plates and two DMSO control plates at the beginning and end (see Yasgar et al., 2008). 4; Red blood cells infected with Plasmodium falciparum Dd2 parasites were used. 6; Lysis buffer: 20 mM Tris-HCl, 10 mM EDTA, 0.16% Saponin, 1.6% Triton-X, 10X SYBR Green. REFERENCE: Inglese J, Shamu CE, Guy RK. 2007. Reporting data from high-throughput screening of small-molecule libraries. Nat Chem Biol. doi:10.1038/nchembio0807-438 Yasgar A, Shinn P, Jadhav A, Auld D, Michael S, Zheng W, Austin CP, Inglese J, Simeonov A. 2008. Compound Management for Quantitative High-Throughput Screening. J Lab Autom 13:79-89. doi:10.1016/j.jala.2007.12.004
Potency is read from the fitted curve at half-maximal effect.

Potency, active:
COc1ccc(NC(=O)c2ccc(-c3nnc4ccc(NC(=O)C5CC5)cn34)cc2)cc1 2.66 µM, CC(C)(C)n1nnnc1C(c1cc2cc3c(cc2[nH]c1=O)OCO3)N1CCN(c2ccccc2)CC1 (stereo not given) 7.5 µM, S=C(NCc1ccccc1)N1CCn2cccc2C1c1cccnc1 (stereo not given) 9.44 µM, O=C(Nc1ccc(Br)cc1)c1ccc(F)c(S(=O)(=O)NC2CCCCCC2)c1 9.44 µM, Cc1cc(Nc2ccc(Cl)cc2)nc(NCc2ccccc2)n1 0.422 µM, COc1cc(O)c(C(CCN2CCCCC2)c2ccc3c(c2)OCO3)c(OC)c1 (stereo not given) 1.33 µM, Oc1cccc(C(Nc2nccs2)c2ccc3cccnc3c2O)c1 (stereo not given) 7.5 µM, COc1cnc(-c2ccccn2)nc1N(C)c1ccccc1 5.96 µM, CCCN(CCC)CCCNc1ccc(C(=O)Nc2cccc(OC)c2)cc1[N+](=O)[O-] 5.96 µM, CCN(CC)CCNc1ccnc2cc(Cl)ccc12 0.211 µM, COc1ccc2c(c1)C1(Nc3ccccc3-c3nc4ccccc4n31)C(=O)N2 (stereo not given) 0.596 µM, COc1cc2c3nnc(-c4ccc(F)cc4)c-3cn(Cc3ccccc3F)c2cc1OC 3.76 µM, CC(C)(C)N1C(=O)c2ccc(C(=O)Nc3ccc(-c4nc5ccccc5[nH]4)cc3)cc2C1=O 6.68 µM, CCCCC(O)(c1ccc(F)cc1)C(CN1CCOCC1)c1ccc(Cl)cc1 (stereo not given) 5.96 µM, O=C(Nc1ccc2c(N3CCCC3)ncnc2c1)c1ccc(Br)cc1 4.73 µM, C/C(=N\Nc1nc(-c2ccccc2O)nc2ccccc12)c1ccccc1 0.75 µM, Oc1ccc(Cl)cc1CNCc1ccc(C(F)(F)F)cc1 4.22 µM, COc1ccc(-c2cc(C[C@@H]3CC[C@H](O)[C@@H](CNCc4ccccc4OC)O3)no2)cc1 3.44 µM, CC1(c2ccccc2)N(Cc2cccnc2)C(=O)OC12CCN(C(=O)Cc1ccc(Cl)cc1)CC2 (stereo not given) 13.3 µM, CC1=C[C@@H](CN2CCOCC2)[C@H](C(C)C)C[C@H]1Cc1nnc(-c2ccc([N+](=O)[O-])cc2)o1 9.44 µM, Cc1ccc(-c2nn(-c3ccccc3)c3[nH]c(=O)c(CNCc4ccccc4)cc23)cc1 0.422 µM, CC(=O)C1=C(c2ccc(Br)cc2)N(C(C)=O)n2c(nnc2C2CCCCC2)S1 2.99 µM, COc1cccc(NC(=O)CN(C)C(=O)c2ccc(-c3cccc(C(F)(F)F)c3)o2)c1 0.596 µM, COc1ccc(CNCC(O)(c2ccc(Cl)cc2)c2ccc(Cl)cc2)cc1 1.5 µM, Cc1ccc(CSC2=Nc3ccccc3C3=NC(CC(=O)NCc4ccco4)C(=O)N23)cc1 (stereo not given) 6.68 µM, CC(C)(C)c1ccc(-c2cc(C[C@H]3CNCC[C@H]3CC(=O)N3CCN(c4ccccn4)CC3)no2)cc1 15 µM, O=C1c2ccccc2C(=O)c2[nH]c(=O)[nH]c21 5.96 µM, CCN(C(=O)CSc1nc(-c2ccc(C(C)C)cc2)no1)c1cccc(C)c1 1.06 µM, O=C1C=C(c2cccc(CO)c2)C[C@@H](c2ccc(Cl)cc2)C1 3.76 µM, Cc1nn2c(c1-c1ccccc1-c1ccccc1)N(Cc1ccc(O)cc1)CCC2 0.485 µM, CCC(=O)N(C1=C(NC(C)C)C(=O)c2ccccc2C1=O)C(C)C 2.37 µM, O=C(N/N=C(\c1ccccc1)c1cccnc1)c1cccc(F)c1 4.22 µM, COc1ccc(N(CC(=O)NCc2ccccc2)C(=O)CCC(=O)Nc2cc(C)ccn2)c(OC)c1 10.6 µM, COC(=O)[C@H](Cc1ccc(OC)cc1)NC(=O)[C@H]1CN(C(=O)c2ccc(N(C)C)cc2)CCN1C(=O)C1CCCCC1 0.668 µM, Cc1csc(Nc2ccc3c(n2)CN(Cc2ccccc2C)C(=O)CO3)n1 19.3 µM, O=C(c1ccc(C(F)(F)F)cc1)N1CCc2nc(C3CC3)nc(-c3ccc(Cl)cc3)c2CC1 13.3 µM, CC1(c2ccccc2)N(Cc2ccccc2)C(=O)OC12CCN(Cc1cccnc1)CC2 (stereo not given) 15.3 µM, O=c1c([N+](=O)[O-])cccn1Cc1ccc(F)cc1Cl 4.73 µM, CN(C)c1cccc(Nc2cc3c(cn2)CN(Cc2ccccc2)CCN3)c1 13.7 µM, CCN1C(=O)C2(CCN(S(=O)(=O)c3ccc(Cl)cc3C)CC2)c2ccccc21 5.31 µM, CC(=O)c1c(N2CCN(C)CC2)[nH]c(-c2ccccc2)nc1=S 5.96 µM

Potency, inactive:
CCOC(=O)c1c(NC(=O)COc2ccc(F)cc2)sc2c1CCC(C)C2 (stereo not given), COc1ccc(CNC(=O)N[C@@H]2CN(c3ccncn3)C[C@H]2CN(C)C)cc1, CCN(CC)c1ccc(-n2nc3cc(C)c(NC(=O)c4ccccc4F)cc3n2)cc1, CCCN(CC1CCOC1)C(=O)c1ccc(F)c(Cl)c1 (stereo not given), COc1ccccc1-c1[nH]nc2ncc(-c3c(C)noc3C)nc12, CC(Oc1ccc(Br)cc1)c1nc2c3ccccc3nc(=S)n2[nH]1 (stereo not given), CCc1cccc(NC(=O)N2CCc3nc4cc(-c5ccc(OC)cc5)[nH]n4c(=O)c3C2)c1, COc1cc(OC)cc(C(=O)Oc2c(CN3CCOCC3)cc(Cl)c3cccnc23)c1, COc1ccc([S+](=O)([O-])N2CCC(N3Cc4cccn4C3=O)CC2)cc1, COc1ccc(-c2noc(-c3cccn3CC(=O)N(C)c3ccc(F)cc3)n2)cc1F, O=C(CSc1ncn[nH]1)Nc1ccnc2ccccc12, Cc1cc(C)c(S(=O)(=O)Nc2cc(-c3cn4ccccc4n3)ccc2C)cc1C, N#Cc1cccc(-c2cn3c(n2)N(C(=O)CC2CCCC2)CCC3)c1, CC(C)C[C@H]1NC(=O)[C@@H]2C[C@@H](NC(=O)CS(=O)(=O)c3ccccc3)CCN2C1=O, Cn1cnc(S(=O)(=O)N2CCCC(Cc3noc(-c4cccnc4)n3)C2)c1 (stereo not given), COc1ccc(CNC(=O)C[C@@H]2CCNC[C@@H]2Cc2cc(-c3ccccc3)on2)cc1OC, O=C1NC2(CCN(C(=O)c3cccnc3)CC2)Oc2ccccc21, CN(C1CCOCC1)C1CCN(C(=O)c2cccc(Cl)c2)CC1, COc1cccc(CNC(=O)N[C@@H]2CN(Cc3ccncc3)C[C@H]2CN(C)C)c1, Cc1noc(-c2ccn3c(CNC(=O)c4ccncc4)nnc3c2)n1, CNC(=O)[C@@H]1CN(Cc2ccc(C#N)cc2)C[C@H]1COC, NCCn1cc(C(=O)N2CCCC(c3[nH]ncc3Cc3ccccc3)C2)nn1 (stereo not given), CCc1noc(-c2cn(C3CCN(C(=O)c4ccc(N(C)C)cc4)CC3)nn2)n1, CC(Oc1ccccc1)C(=O)NC1CCN(c2cc(C(F)(F)F)ncn2)CC1 (stereo not given), N#Cc1cccc(S(=O)(=O)N2CC(C(=O)NC3CCCCC3)C3(CCOCC3)C2)c1 (stereo not given), CCOc1cc(NC(=S)NC)c(OCC)cc1NC(=O)c1ccco1, Cc1cn2nc(-c3nc(C4CCCN(C(=O)c5cccs5)C4)no3)cc2c(=O)[nH]1 (stereo not given), CCC(C)NC(=O)N1CC(c2nc(CCOCC3CCOCC3)no2)C1 (stereo not given), COc1cc(Cc2cc(N)nc(N)n2)cc(OC)c1OC, CCc1nnc([C@@H]2CC(F)(F)CN2Cc2cccn2C)o1, C[C@H]1CN=C(N(C)C)N1CCC1CCCCC1, Cc1cnc(C(=O)N[C@@H]2CCC[C@@H]2C(=O)N2CCC(Cc3ccccc3)CC2)cn1, COc1ccc(OC)c(S(=O)(=O)NCCc2sc(C)nc2C)c1, CC(=O)Nc1cccc(-c2ccnc(-c3nnc(C)n3Cc3ccccc3)c2)c1, COc1ccccc1N1CCN(C(=O)CNS(=O)(=O)c2ccc(Br)s2)CC1, Cc1ccc(C(=O)NCc2nnc3c(-c4nc(C(C)C)no4)cccn23)cc1, COc1ccc(-c2cc3c(=O)n(CCNC(=O)c4c(F)cccc4Cl)ccn3n2)cc1, CCn1cc(-c2ccncc2)cc1C(=O)NCc1cccc(OC)c1, CCN(c1ccccc1)S(=O)(=O)c1c(-c2ccc(C)cc2)csc1C(=O)OC, O=C(O)c1cccc(C2CCCN(C(=O)c3ccccc3-n3cccn3)C2)c1 (stereo not given), O=C(Nc1ccc(CN2CCOCC2)cc1)c1ccc(-c2ccc(Br)cc2)o1, O=C(Nc1ccccc1)N[C@H]1[C@H](O)[C@@H](Oc2ccccc2)[C@@H]2OC[C@H]1O2, COCCn1cnc2ccc(-c3ccccc3)nc2c1=O, Cc1ccccc1CN1CCc2nc(C(=O)NCCOc3ccccc3)oc2CC1, C=C(C)COc1ccc(-c2ncncc2-c2ccc(Br)cc2)c(O)c1, Fc1ccc(CN2CC[C@H](c3nc4ccc(C(F)(F)F)cc4[nH]3)C2)cc1F, COc1ccc(-c2cn(CCc3c[nH]c4ccccc34)nn2)cc1, CN(CC1(C)CCOCC1)C(=O)c1ccoc1, CCS(=O)(=O)N1CC(F)(F)C[C@H]1c1nc(CCOC)no1
